Results on 16 molecules are retold here after PubChem BioAssay (NCI).

About 83,000 compounds went through this panel and 20% of them were active in at least one assay; those are over-represented in the sample as a whole.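 Interpretation: 100, growth as untreated; towards 0, rising growth inhibition; 0, no net growth; 0 to -100, cell death. Compounds scoring below 10 were considered active.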 A number with no mark means an inactive call. Active and inactive are the calls of the source.

Experiment in all cases: NCI-60 one-dose screen, 48 h (100 = growth as untreated, 0 = no growth, -100 = all killed)
Common to all, as to details: 10 µM unless noted

Assay [1] deals with T-47D breast.
Assay [2] concerns BT-549 breast.
Assay [3] has as its system MDA-MB-435 melanoma.
In assay [4] the test system is SW-620 colon.
The test system of assay [5] is MCF7 breast.
For assay [6], the system named is HCC-2998 colon.
The subject of assay [7] is KM12 colon.
Assay [8] has as its system HCT-116 colon.

With `COc1cc(-c2cc3ncccc3c3nc(OCCN(C)C)c4cccnc4c23)cc(OC)c1OC`, the growth in assay [1] is 37%; in assay [2], 41.6%; in assay [3], 18.1%; in assay [4], 17.4%; in assay [5], 3.86% (active); in assay [6], 17.1%. In assay [7], the growth was 18.7%.
Take `NC1=NN=C2N(N)C(=O)c3cnn(-c4ccccc4)c3N2c2nc(-c3ccccc3)cc(-c3ccccc3)c21`: the growth is 71.1% in assay [1]; 108% in assay [2]; 108% in assay [3]; 104% in assay [4]; 65.5% in assay [5]; 93.7% in assay [8]. For the same molecule, in assay [7], the growth is 103%.
Regarding `COc1ccc(/C=C(\C#N)c2cc3ccccc3n2C(C)=O)cc1`, the growth in assay [1] was 78.5%; in assay [2] it was 82.6%; in assay [3], 9.69% (active); in assay [4], 59.5%; in assay [5], 53.7%; in assay [6], 81.2%. In addition, the growth in assay [7] is 57.1%.
Regarding `COC(=O)[C@]12CC[C@@H](C)[C@H](C)[C@@H]1C1=CC[C@@H]3[C@@]4(C)C[C@@H](OC(C)=O)[C@H](O)[C@@](C)(CO)[C@@H]4[C@H](O)C[C@@]3(C)[C@]1(C)CC2`, the growth is -66.9% (active) in assay [1]; -81.5% (active) in assay [2]; -96.4% (active) in assay [3]; -67.8% (active) in assay [4]; -73.5% (active) in assay [5]; -87.8% (active) in assay [6]. For the same molecule, the growth in assay [7] is -84.2% (active).
Consider `Cn1cc(-c2csc(-c3cn(CCNC(=O)OC(C)(C)C)c4ccccc34)n2)c2cccnc21`, for which the growth in assay [1] is -1.03% (active); in assay [2], 67.2%; in assay [3], 74.5%; in assay [4], 92.4%; in assay [5], 39.4%; in assay [8], 81.1%. Besides, the growth in assay [7] was 59.2%.
For `CC1=CC(=O)N(c2cccc3c(N4C(=O)C=C(C)C4=O)cccc23)C1=O`, the growth is 30.1% in assay [1]; 99.7% in assay [2]; 80.6% in assay [3]; 14.3% in assay [4]; 57.7% in assay [5]; 105% in assay [6]. In addition, the growth in assay [7] is 106%.
Regarding `COc1ccc2c(c1)c(-c1nc(-c3c[nH]c4ncccc34)cs1)cn2CCCN1CCCCC1`, the growth is 66.1% in assay [1]; 67.5% in assay [2]; -84.6% (active) in assay [3]; -43.3% (active) in assay [4]; 10% (active) in assay [5]; 25.9% in assay [8]. Besides, the growth in assay [7] is 47.3%.
Turning to `O=C1Nc2ccccc2/C1=C/c1cn(CCCn2c3ccccc3c(=O)c3ccccc32)c2ccccc12`, the growth is 74.1% in assay [1]; 84.6% in assay [2]; 94.6% in assay [3]; 98.4% in assay [4]; 47.3% in assay [5]; 96.3% in assay [6]. In addition, in assay [7], the growth is 88.3%.
Regarding `N#Cc1cnc2cc(OC[C@@H](O)CO)c(NC(=O)CC3CSSC3)cc2c1Nc1ccc(OCc2cccc(F)c2)c(Cl)c1`, the growth in assay [1] was -60.9% (active); in assay [2], -71% (active); in assay [3] it was -85.2% (active); in assay [4] it was -74.8% (active); in assay [5] it was -58.8% (active); in assay [6], -78.2% (active). Besides, in assay [7], the growth was -79.6% (active).
Regarding `COC(=O)[C@@H]1[C@H]2C[C@H]3c4[nH]c5cc(OC)ccc5c4CCN3C[C@@H]2C[C@H](OC(=O)/C=C/c2ccnc(OC)c2)[C@H]1OC`, the growth in assay [1] was 67.1%; in assay [2] it was 81.2%; in assay [3] it was 97.5%; in assay [4], 98.3%; in assay [5] it was 72.6%; in assay [8], 73.4%. The growth in assay [7] was 98.8%.
With `N#Cc1cnc2cc(OC[C@@H](O)CO)c(NC(=O)C3CCCC3)cc2c1Nc1ccc(OCc2cccc(F)c2)c(Cl)c1`, the growth in assay [1] was -15.1% (active); in assay [2] it was -72.8% (active); in assay [3], 20.3%; in assay [4], 15.8%; in assay [5], -68.1% (active); in assay [6], -65.2% (active). Also, the growth in assay [7] was 45%.
Take `NC(Cc1ccc(O)cc1)C(=O)N/N=C/c1ccccc1O` (configuration not stated): the growth in assay [1] was 98.1%; in assay [2], 95.4%; in assay [3] it was 108%; in assay [4] it was 107%; in assay [5], 96.2%; in assay [6], 100%. Also, in assay [7], the growth was 97.6%.
Take `Nc1c2c(nc3ccc(Cl)cc13)CC(c1ccc(O)cc1)CC2=O` (configuration not stated): the growth in assay [1] is 54.8%; in assay [2], 53.3%; in assay [3], -38.5% (active); in assay [4], 33.8%; in assay [5], 25.1%; in assay [8], 26.2%. Also, in assay [7], the growth was 26.7%.
Regarding `Cc1ccncc1C(=O)O`, the growth in assay [1] was 107%; in assay [2], 99.8%; in assay [3], 101%; in assay [4], 97.3%; in assay [5] it was 101%; in assay [6], 116%. The growth in assay [7] is 98.6%.
Consider `COC(=O)[C@]12CC[C@@H](C)[C@H](C)[C@@H]1C1=CC[C@@H]3[C@@]4(C)C[C@@H](O)[C@H](O)[C@@](C)(CO)C4=CC[C@@]3(C)[C@]1(C)CC2`, for which the growth is -26.5% (active) in assay [1]; -80.2% (active) in assay [2]; -53.1% (active) in assay [3]; -55.5% (active) in assay [4]; -37.1% (active) in assay [5]; -86.5% (active) in assay [6]. The growth in assay [7] is -70.8% (active).
Turning to `COC(=O)[C@]12CC[C@@H](C(/C=C/c3cccnc3)=N/O)[C@@H]1[C@H]1CC[C@@H]3[C@@]4(C)CC(=C/c5cccnc5)/C(=N/O)C(C)(C)[C@@H]4CC[C@@]3(C)[C@]1(C)CC2`, the growth in assay [1] is 27.3%; in assay [2] it was 22.8%; in assay [3], 36.2%; in assay [4], 45.5%; in assay [5] it was 25.6%; in assay [8], 18.9%. In addition, the growth in assay [7] was 37.7%.
